The source made the active and inactive calls. How the source made its calls: active means hit-call score of the fitted dose curve at least 0.9, where 1 is the maximum; inactive means score below 0.9.
assay: ATG_Ets_CIS: Attagene CIS-FACTORIAL HepG2 Assay for human Erythroblast Transformation Specific (ETS) (AID 2282941); conditions: HepG2 ETS cis-reporter transcription, actives raise or lower the signal
Description: ATG_CIS is a cell-based, multiplexed-readout assay that uses HepG2, a human liver cell line, with measurements taken at 24 hours after chemical dosing in a 24-well plate.ATG_Ets_CIS is one of 52 assay component(s) measured or calculated from the ATG_CIS assay. It is designed to make measurements of mRNA induction, a form of inducible reporter, as detected with fluorescence intensity signals by Reverse transcription polymerase chain reaction (RT-PCR) and Capillary electrophoresis technology.Data from the assay component ATG_Ets_CIS was analyzed into 1 assay endpoint. This assay endpoint, ATG_Ets_CIS, was analyzed with bidirectional fitting relative to DMSO as the negative control and baseline of activity. Using a type of inducible reporter, measures of mRNA for gain or loss-of-signal activity can be used to understand the reporter gene at the transcription factor-level as they relate to the gene ETS1. Furthermore, this assay endpoint can be referred to as a primary readout, because this assay has produced multiple assay endpoints where this one serves a reporter gene function. To generalize the intended target to other relatable targets, this assay endpoint is annotated to the dna binding intended target family, where the subfamily is winged helix-turn-helix.
Human liver HepG2 cells are transiently transfected with multiple reporter transcription units (MRTUs) in 6-well plates using FuGene 6 reagent (Roche; 3 ml FuGene/1 mg DNA). The MRTU constructs are regulated by a cis-regulating element (promoter). […] A major difference between the CIS and TRANS system is that in CIS activities of endogenous TFs are measured, whereas the TRANS assay evaluates changes in activities of exogenous, chimeric NR-Gal4 proteins. […] At the end of 24 hour incubation, total RNA was isolated using TriZol reagent (Invitrogen). The isolated RNA is then reverse-transcribed using oligo(dT) primer and Mo-MLV reverse transcriptase (Invitrogen) with DNAse I (Ambion) treatment for 30 min. The one-tenth of the produced cDNA was amplified by PCR using Taq DNA polymerase (Invitrogen) and two reporter sequence-specific primers. The PCR products were fluorescently labeled by primer extension with 6-arboxyfluorescein (6-FAM) 5'-labeled reporter sequence-specific primer (2 min at 95 C, 20 s at 68 C and 10 min at 72 C) and these products were digested with 5U of HpaI (New England Biolabs) for 2h at 37 C. The fragments were purified using Qiaquick PCR columns (Qiagen), analyzed on an ABI 3130xL genetic analyzer (Applied Biosystems) with peak positions identified by using a set of X-rhodamine (ROX)-labeled MapMarker1000 molecular weight standards (BioVentures). The raw capillary electrophoresis data was processed using Attagraph software (Attagene).

outcome, inactive:
Cc1ccc(C)o1, CCN(CCN)c1cccc(C)c1, COC(C)(C)CCO, CC1=CC[C@@]23C[C@@H]1C(C)(C)[C@@H]2CC[C@H]3C, CCCCOCC, COc1cc(Cl)c(OC)cc1N, C=C(C)C(=O)OCC(CC)(COC(=O)C(=C)C)COC(=O)C(=C)C, CC(C)=CCCC(C)CC(=O)O (stereo not given), C=C(C)C1CC=C(C)C(=O)C1 (stereo not given), Cc1cc(=O)oc2cc(N(C)C)ccc12, CC1(C)O[C@@H]2[C@@H](CO[C@@]3(COS(N)(=O)=O)OC(C)(C)O[C@@H]23)O1, CCC(=O)O[C@@H]1C[C@H]2CC[C@]1(C)C2(C)C, C=C(C)[C@@H]1CC=C(C)C(=O)C1, Cc1c(C2(c3cc(Br)c(O)c(Br)c3C)OS(=O)(=O)c3ccccc32)cc(Br)c(O)c1Br, C=COCCOCCOC=C, CC(C)C[C@H](NC(=O)OCC1c2ccccc2-c2ccccc21)C(=O)O, Nc1c(S(=O)(=O)O)cc(Br)c2c1C(=O)c1ccccc1C2=O, C=CCN(CC=C)CC=C, Cc1c(OCC(F)(F)F)ccnc1CS(=O)c1nc2ccccc2[nH]1 (stereo not given), Cc1occc(=O)c1OC(=O)C(C)C, OC[C@H]1O[C@@H](Oc2ccc(O)cc2)[C@H](O)[C@@H](O)[C@@H]1O, CS(=O)(=O)OCCCCOS(C)(=O)=O, CC(=O)Nc1ccc(C(=O)CCl)cc1, Nc1ccc(NCCO)c([N+](=O)[O-])c1, CCCCCC(=O)CC, CCCC(=O)OC(C)(C)Cc1ccccc1, CC(=O)c1c(C)c([N+](=O)[O-])c(C(C)(C)C)c([N+](=O)[O-])c1C, Clc1ccc(C(c2ccccc2Cl)C(Cl)Cl)cc1 (stereo not given), CCNCCO, COc1ccc(CCO)cc1, CCOC(=O)COC(=O)c1cc(Oc2ccc(C(F)(F)F)cc2Cl)ccc1[N+](=O)[O-], CCCN(CCC)S(=O)(=O)c1ccc(C(=O)O)cc1, CCCCCCCCSCCO, CCCCCCCCCCCCCC(=O)OCC(O)CO (stereo not given), CCc1cc(Cc2cc(CC)cc(C(C)(C)C)c2O)c(O)c(C(C)(C)C)c1, COc1ccc(CCC(C)=O)cc1, C=C(C)C(=O)OCCOCCOCCOCCOC(=O)C(=C)C, CN(c1nccc(=O)[nH]1)C1CCN(c2nc3ccccc3n2Cc2ccc(F)cc2)CC1, CCOc1ccc(N=Nc2ccc(C=Cc3ccc(N=Nc4ccc(OCC)cc4)cc3S(=O)(=O)O)c(S(=O)(=O)O)c2)cc1

AC50, active:
COc1ccc(N=Nc2cc(C)c(N=Nc3ccc(S(=O)(=O)O)cc3)cc2OC)cc1 166 µM
